We go through 14 compounds from the supplement of paper PMC6522484.

± gives the standard deviation of the averaged measurements.

In the assay the test system is SW480. Put plainly: cell viability (CellTiter-Glo) relative to plate median (fraction of plate median); higher = more viable cells. Conditions: 10 µM; treatment time 24 h; reporter: 7TFP. The essentials:
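Colorectal cancer cells expressing a stably transduced lentiviral TCF/Wnt firefly luciferase reporter were treated in 384-well plates with kinase inhibitor library compounds at a final 10 µM for 24 h. Firefly luciferase or CellTiterGlo luminescence was then read on parallel plates. Well signals were normalised to the plate median (webcellHTS2, additive, no log transformation) and averaged over two independent replicates.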
In general terms: In ATP-based viability assays light output follows the ATP content of the culture.
In turn, `CC(C)(C)c1cc(/C=C(\C#N)C(N)=S)cc(C(C)(C)C)c1O` [Tyrphostin AG 879 (AG 879)] yielded a cell viability of 0.844 ± 0.018.

In turn, `C=CC(=O)Nc1cc2c(Nc3ccc(F)c(Cl)c3)ncnc2cc1OCCCN1CCOCC1` [CI-1033 (Canertinib)] came in with a cell viability of 1.03 ± 0.035.

On to `NCC(=O)Nc1ccc(-n2nc(C(F)(F)F)cc2-c2ccc3c(ccc4ccccc43)c2)cc1`, for which the cell viability is 0.678 ± 0.46.

In turn, `COc1ccc(-c2cc3c(C)nc(N)nc3n([C@H]3CC[C@H](OCCO)CC3)c2=O)cn1` yielded a cell viability of 1.1 ± 0.099.

`Clc1ccc(C2(c3ccc(-c4cn[nH]c4)cc3)CCNCC2)cc1` registered a cell viability of 1.15 ± 0.057.

With `C[S+]([O-])c1ccc(-c2nc(-c3ccc(F)cc3)c(-c3ccncc3)[nH]2)cc1` (centres undefined), the cell viability was determined as 0.913 ± 0.0099.

Consider `C=CC(=O)Nc1ccc2ncnc(Nc3ccc(OCc4cccc(F)c4)c(Cl)c3)c2c1`, for which the cell viability is 1 ± 0.07.

`CCn1nnc2c(N3CCOCC3)nc(-c3ccc(NC(=O)Nc4ccc(C(=O)N5CCN(C)CC5)cc4)cc3)nc21` yielded a cell viability of 1.14 ± 0.028.

Turning to `O=c1cc(N2CCOCC2)oc2c(-c3cccc4c3sc3ccccc34)cccc12`, the cell viability was 1.04 ± 0.014.

`Cc1cnc(Nc2ccc(N3CCN(C)CC3)cc2)nc1Nc1cccc(S(=O)(=O)NC(C)(C)C)c1` registered a cell viability of 0.702 ± 0.18.

Take `COc1ccc(S(=O)(=O)N(C(C)=O)c2ccccc2/C=C/c2cc[n+]([O-])cc2)cc1`: the cell viability worked out at 1.14 ± 0.085.

On to `COc1cc2ncnc(Nc3ccc(F)c(Cl)c3)c2cc1OCCCN1CCOCC1` [Gefitinib (Iressa)], for which the cell viability was 0.917 ± 0.03.

In turn, `CN1CCN(c2cccc(Nc3nc4c(-c5ccc(S(C)(=O)=O)cc5)cccn4n3)c2)CC1` registered a cell viability of 1.055 ± 0.0071.

As to `CC(=O)Nc1nc(C)c(-c2ccc(Cl)c(S(=O)(=O)NCCO)c2)s1`, the cell viability was 1.1.
